An excerpt weighted towards active compounds, which were near 1.2% of everything screened.
LAP4 TOR yeast: modulators of TOR pathway LAP4-GFP in S. cerevisiae | GFP response vs DMSO, % at 10 µM | hit rate 0.34% among 320,000 | S. cerevisiae LAP4-GFP multiplex, flow cytometry GFP, 3 h; median GFP as percent of DMSO wells | AID 2023;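 active = GFP response vs DMSO above a set limit, about the screen mean plus 3 SD, cut at about 150% in these data; inconclusive = under 70 cell events counted for the yeast strain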
RPL19A TOR yeast: alters RPL19A-GFP fluorescence in TOR pathway yeast screen; S. cerevisiae RPL19A-GFP strain, flow cytometry, 3 h; hits give low values; percent response vs DMSO, % at 10 µM; hit rate 0.3% among 330,000;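 active = percent response vs DMSO below 50%; inconclusive = fewer than 70 events counted for the yeast strain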;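 note: median channel GFP fluorescence of the barcoded RPL19A-GFP strain; ratio of sample median GFP to plate DMSO average so 100% = DMSO; lower means less RPL19A-GFP as with rapamycin TOR inhibition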
MEP2 TOR yeast: alters MEP2-GFP fluorescence in TOR pathway yeast screen; S. cerevisiae MEP2-GFP strain, flow cytometry GFP, 3 h; 100% = DMSO control level; GFP response vs DMSO, % at 10 µM; hit rate 0.51% among 330,000; AID 2016;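 active = GFP response versus DMSO above a set limit, roughly screen mean plus 3 SD, cut at about 180% in these data; inconclusive = fewer than 70 cells counted for a yeast strain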;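 note: median GFP fluorescence of the barcode-gated MEP2-GFP cells per well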
CIT2 TOR yeast: yeast TOR pathway CIT2-GFP modulation; AID 2029; hit rate 0.065% among 320,000; GFP response vs DMSO, % at 10 µM; S. cerevisiae CIT2-GFP strain, flow cytometry, 3 h; 100 means same as DMSO wells;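 active = GFP response relative to DMSO above a set limit, near the screen mean plus 3 SD, cut at about 150% in these data; inconclusive = Fewer than 70 cells measured for a yeast strain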;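 note: ratio of well median GFP fluorescence to mean of DMSO wells on the plate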
Pemphigus Ab inh: inhibitors of pemphigus antibody binding to human desmoglein-3; DSG3-coupled beads, scFv-anti-DSG3-GFP binding, flow cytometry; hits give low values; binding (percent of control), % at 10 µM; hit rate 0.48% among 310,000;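 active = binding more than 3 SD below its plate's average and above zero; inconclusive = below that plate limit but binding exactly zero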;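 note: hits lower antibody fragment binding to DSG3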
Target sequence (P32926 whole entry, looked up, the tested form may be a part): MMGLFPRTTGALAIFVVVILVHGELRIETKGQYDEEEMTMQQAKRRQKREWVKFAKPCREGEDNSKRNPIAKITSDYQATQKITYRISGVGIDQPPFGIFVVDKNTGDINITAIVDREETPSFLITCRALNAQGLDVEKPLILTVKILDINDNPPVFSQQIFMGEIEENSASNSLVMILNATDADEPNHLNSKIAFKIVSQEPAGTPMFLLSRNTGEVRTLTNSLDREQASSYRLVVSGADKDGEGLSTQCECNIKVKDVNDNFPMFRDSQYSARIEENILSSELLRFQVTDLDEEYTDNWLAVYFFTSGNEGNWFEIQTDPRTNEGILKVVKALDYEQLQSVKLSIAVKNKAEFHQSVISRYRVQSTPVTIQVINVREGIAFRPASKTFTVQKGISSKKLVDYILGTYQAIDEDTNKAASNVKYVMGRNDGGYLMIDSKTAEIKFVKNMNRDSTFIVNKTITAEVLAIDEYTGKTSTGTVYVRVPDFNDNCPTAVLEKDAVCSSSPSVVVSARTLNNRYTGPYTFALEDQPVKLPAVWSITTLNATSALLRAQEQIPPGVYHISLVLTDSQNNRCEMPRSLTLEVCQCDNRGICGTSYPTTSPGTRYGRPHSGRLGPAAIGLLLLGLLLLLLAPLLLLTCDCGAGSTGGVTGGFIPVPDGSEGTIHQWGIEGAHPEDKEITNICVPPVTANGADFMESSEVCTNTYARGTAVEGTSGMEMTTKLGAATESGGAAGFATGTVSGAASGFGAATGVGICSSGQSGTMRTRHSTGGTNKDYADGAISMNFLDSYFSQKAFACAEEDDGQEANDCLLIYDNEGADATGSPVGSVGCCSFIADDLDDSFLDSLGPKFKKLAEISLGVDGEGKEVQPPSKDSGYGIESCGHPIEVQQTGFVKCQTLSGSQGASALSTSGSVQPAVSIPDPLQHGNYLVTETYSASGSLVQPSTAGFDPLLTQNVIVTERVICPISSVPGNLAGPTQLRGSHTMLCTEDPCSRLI
AGP1 TOR yeast: modulators of TOR pathway AGP1-GFP in S. cerevisiae; GFP response vs DMSO, % at 10 µM; S. cerevisiae AGP1-GFP multiplex flow cytometry, 3 h; GFP as percent of DMSO wells; AID 2066; hit rate 0.02% among 320,000;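 active = GFP response relative to DMSO above a set limit, near screen average plus 3 SD, cut at about 150% in these data; inconclusive = fewer than 70 cells counted for the yeast strain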;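 note: median GFP channel fluorescence of the gated AGP1 strain per well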
Active calls of the source: *; ? = inconclusive; nt = not tested or not shown; + = active, no number; [ ] = remark or other dose.

SMILES | LAP4 TOR yeast | RPL19A TOR yeast | MEP2 TOR yeast | CIT2 TOR yeast | Pemphigus Ab inh | AGP1 TOR yeast
CN(C1=NC(=O)C(CC(=O)O)S1)c1ccc(O)cc1 (configuration not stated) | 100 | 101 | 104 | 97 | 23* | 103
CCn1c(SCC(=O)O)nnc1-c1cc2c(C)nn(-c3ccccc3)c2s1 | 98 | 95 | 96 | 100 | 100 | 100
O=c1oc(-c2ccc(Cl)cc2[N+](=O)[O-])nc2ccccc12 | nt | nt | nt | nt | 108 | nt
CCC(=O)N1CCN(c2ccc(NC(=O)c3ccc4c(c3)OCCO4)cc2)CC1 | 106 | 93 | 93 | 96 | 76* | 100
CCc1nnc(NC(=O)CSc2nnc(C3CCCCC3)n2-c2cccc(Cl)c2)s1 | 343* | 49* | + | 199* | 101 | 198*
COc1ccc(S(=O)(=O)N2CCOCC2)cc1Cl | 94 | 54 | 299*[may fluoresce violet] | ? | 102 | 24
COC(=O)N/N=C/c1cc(C)n(-c2cccc3ccccc23)c1C | 75 | 44*[may fluoresce violet] | 144 | ? | 72 | 19
O=C(NCc1n[nH]c(=S)n1-c1cccc(C(F)(F)F)c1)c1ccc(S(=O)(=O)N2CCCCC2)cc1 | 59 | 26*[may fluoresce violet] | 221*[may fluoresce violet] | ? | 101 | ?
CCOC(=O)c1nnn(-c2nonc2NC(C)=O)c1C | 92 | 94 | 96 | 91 | 52* | 90
O=C1C=C(N2CCN(c3ccccn3)CC2)C(=O)c2c(O)ccc(O)c21 | nt | nt | nt | nt | 99 | nt
Cc1ccc(CNC(=O)C(=O)Nc2nccs2)cc1 | 84 | 94 | 77 | 82 | 89 | 90
Cc1ccnn1CCC(=O)N1CCCC(Nc2ccc(F)c(F)c2)C1 (configuration not stated) | 99 | 97 | 96 | 106 | 0.9* | 105
COc1ccc(-n2nc3c(N4CCC(C(=O)N5CCC(C)CC5)CC4)nnc(C)c3c2C)cc1 | 69 | 51 | 258*[may fluoresce violet] | ? | 178 | ?
Cc1ccc(CCNC(=O)CCS(=O)(=O)c2ccc3nc(C)sc3c2)cc1 | 105 | 100 | 106 | 94 | -11* | 102
CN(C(=O)C1CC1)C1CCS(=O)(=O)C1 (configuration not stated) | 97 | 100 | 102 | 97 | 84* | 102
CCOc1ccc(NC(=O)CCNC(=O)Cn2cnc3ccccc3c2=O)cc1 | 95 | 102 | 99 | 102 | 94 | 97
Cc1[nH]c2ccccc2c1C(=O)C(C)OC(=O)C1CCC1 (configuration not stated) | 189* | 68 | 103 | 64 | 103 | 57
COc1ccc(C(CC(=O)NCc2ccco2)c2ccc(F)cc2)cc1 (configuration not stated) | 90 | 92 | 93 | nt | 31* | 86
CCOc1ccc2nc(SCC(=O)NC3CCCc4ccccc43)sc2c1 (configuration not stated) | 103 | 105 | 106 | 106 | 64* | 109
O=C(NCC(=O)N1CCN(S(=O)(=O)/C=C/c2ccccc2)CC1)c1ccc(Cl)cc1 | 98 | 93 | 96 | 96 | 73* | 95
COc1ccc(/C=C(/NC(=O)c2ccccc2)C(=O)NCc2ccco2)cc1 | 62 | 46*[may fluoresce violet] | ? | ? | 99 | ?
O=[N+]([O-])c1cccc(CON=Cc2cc(Cl)ccc2O)c1 | nt | nt | nt | nt | 104 | nt
Cc1ccccc1Nc1ncnc2c1cnn2C | 91 | 104 | 106 | 101 | 113 | 107
C#CCOCCOCCOCCNc1nc(N2CCN(C(=O)CCCCCCCCCCNC(=O)[C@H](CCCCN)n3cc(C)nn3)CC2)nc(N2CCN(C(=O)CCCCCCCCCCNC(=O)[C@@H]([C@H](C)O)n3cc(C)nn3)CC2)n1 | 135 | 90 | 84 | 85 | 106 | 82
O=C(NCc1n[nH]c(=S)n1-c1cccc(C(F)(F)F)c1)c1ccc(S(=O)(=O)N2CCCC2)cc1 | 86 | 101 | 101 | 97 | 86 | 97
SMILES | LAP4 TOR yeast | RPL19A TOR yeast | MEP2 TOR yeast | CIT2 TOR yeast | Pemphigus Ab inh | AGP1 TOR yeast
Cc1ccccc1C(=O)NNC(=S)NC(=O)c1cccs1 | 125 | 96 | 100 | 87 | 79* | 135
O=C(CN1C(=O)C(=O)N(Cc2ccco2)C1=O)NC1CCCCC1 | 113 | 99 | 98 | 102 | 103 | 99
CC(C)(C)n1nnnc1C(c1cccnc1)N1CCN(c2cccc(C(F)(F)F)c2)CC1 (configuration not stated) | 107 | 90 | 126 | 113 | 110 | nt
CC(C)CC(=O)Nc1ccc(C(=O)CN2CCN(c3ccc(O)cc3)CC2)cc1 | 58 | 26*[may fluoresce violet] | 237*[may fluoresce violet] | ? | 94 | ?
O=C(C1CC1)N1CCc2cc(S(=O)(=O)NCC3COc4ccccc4O3)ccc21 (configuration not stated) | 75 | 23*[may fluoresce violet] | 303*[may fluoresce violet] | ? | 99 | ?
Cc1ccsc1CN(C(=O)c1ccccc1)C1CCS(=O)(=O)C1 (configuration not stated) | 90 | 102 | 95 | 103 | 97 | 98
O=C(CN1CCCCC1)Nc1ccc(S(=O)(=O)N2CCCCCC2)cc1 | 96 | 94 | 102 | 94 | 102 | 92
COc1cccc(NC(=O)c2sc3nc(N4CCOCC4)c4c(c3c2N)CCCC4)c1 | 104 | 93 | 95 | 99 | 98 | 104
COc1ccc(-c2csc(/C=C/c3ccc4c(c3)OCO4)n2)cc1OC | 97 | 105 | 108 | 104 | 101 | 96
O=[N+]([O-])c1ccc(COP(=O)(O)OCc2ccc([N+](=O)[O-])cc2)cc1 | 108 | 93 | 96 | 107 | 108 | 100
O=C(NC1CCCCC1)c1cc(-c2ccccc2O)on1 | 98 | 101 | 103 | 102 | nt | 102
O=C(/C(=N/N=C/c1ccc(O)c(O)c1)c1ccccc1)c1ccccc1 | 90 | 104 | 91 | 90 | 101 | 93
COc1ccc(NC(=O)c2cc(-c3ccco3)nc3ccccc23)cc1 | 107 | 107 | 108 | 95 | 65* | 109
Cc1ccc(C(OCC(O)CNCc2ccc(F)cc2)c2ccccc2)cc1 (configuration not stated) | 91 | 99 | 103 | 104 | 103 | 89
Cc1ccc2c(c1)nnn2C1CCN(S(=O)(=O)c2ccc(C(=O)N(C)C)cc2)CC1 | 98 | 106 | 107 | 109 | 106 | 109
COc1ccc(OC)c(CCNC(=O)CCC(=O)N2CCOc3ccc(C)cc32)c1 | 100 | 97 | 93 | 103 | 68* | 104
CC(C)(C)OC(=O)C[C@H]1C/C=C\C[C@H](CC(=O)NCCO)C(=O)NC[C@H](c2ccccc2)OC1=O | 89 | 97 | 89 | 102 | 99 | 96
Cc1c(CCO)c(=O)[nH]n1S(=O)(=O)c1ccc([N+](=O)[O-])cc1 | 102 | 92 | 103 | 156*[may fluoresce green] | 90 | 115
C/C(Cl)=C/CN1C(=O)C2C3C=CC(C3)C2C1=O (configuration not stated) | 110 | 25*[may fluoresce violet] | 247*[may fluoresce violet] | ? | 109 | ?
CCCOc1ccc(C(=O)NNC(=S)NC(C)=O)cc1 | 137 | 108 | 117 | 101 | 110 | 109
COc1ccc(C2C3=C(CCCC3=O)N(CC(=O)O)C3=C2C(=O)CCC3)cc1Br | nt | nt | nt | nt | 107 | nt

Screens (PubChem BioAssay)
